Inhibition data for 1 compound are collected here from ChEMBL document CHEMBL1961873, “Compounds: GSK PKIS; Assays: Nanosyn kinase panel” (2012).

Test [1] deals with Sphingosine kinase 1 (Homo sapiens) (UniProt Q9NYA1). The following applies: at 1 µM.
Test [2] deals with T1, Sphingosine kinase 2 (Homo sapiens) (UniProt Q9NRA0).
T1 sequence (whole entry): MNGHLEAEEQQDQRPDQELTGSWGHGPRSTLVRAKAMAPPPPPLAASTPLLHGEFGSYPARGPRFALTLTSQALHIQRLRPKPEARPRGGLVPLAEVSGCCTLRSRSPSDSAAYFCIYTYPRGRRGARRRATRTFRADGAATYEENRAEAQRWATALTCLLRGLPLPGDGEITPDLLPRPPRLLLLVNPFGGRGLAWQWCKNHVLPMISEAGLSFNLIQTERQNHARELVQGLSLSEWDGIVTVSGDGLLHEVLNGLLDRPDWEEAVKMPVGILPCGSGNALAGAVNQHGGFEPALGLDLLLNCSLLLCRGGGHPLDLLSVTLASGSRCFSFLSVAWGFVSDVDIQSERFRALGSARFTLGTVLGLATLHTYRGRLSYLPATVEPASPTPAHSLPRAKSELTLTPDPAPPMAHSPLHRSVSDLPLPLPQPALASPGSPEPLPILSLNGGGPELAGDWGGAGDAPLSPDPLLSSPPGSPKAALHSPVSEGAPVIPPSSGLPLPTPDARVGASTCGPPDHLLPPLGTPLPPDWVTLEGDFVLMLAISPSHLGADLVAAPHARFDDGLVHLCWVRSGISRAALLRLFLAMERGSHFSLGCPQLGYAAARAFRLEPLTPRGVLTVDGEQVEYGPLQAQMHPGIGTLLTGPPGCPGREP
The settings on record: at 0.1 µM.

In test [3] the target is T1, Sphingosine kinase 2 (Homo sapiens). The following applies: at 1 µM.
Test [4] has as its target Casein kinase II subunit alpha (Homo sapiens) (UniProt P68400). The settings on record: at 0.1 µM.
Test [5] shares this target. The following applies: at 1 µM.
For test [6], the target named is T2, Inhibitor of nuclear factor kappa-B kinase subunit alpha (Homo sapiens) (UniProt O15111).
T2 sequence (whole entry): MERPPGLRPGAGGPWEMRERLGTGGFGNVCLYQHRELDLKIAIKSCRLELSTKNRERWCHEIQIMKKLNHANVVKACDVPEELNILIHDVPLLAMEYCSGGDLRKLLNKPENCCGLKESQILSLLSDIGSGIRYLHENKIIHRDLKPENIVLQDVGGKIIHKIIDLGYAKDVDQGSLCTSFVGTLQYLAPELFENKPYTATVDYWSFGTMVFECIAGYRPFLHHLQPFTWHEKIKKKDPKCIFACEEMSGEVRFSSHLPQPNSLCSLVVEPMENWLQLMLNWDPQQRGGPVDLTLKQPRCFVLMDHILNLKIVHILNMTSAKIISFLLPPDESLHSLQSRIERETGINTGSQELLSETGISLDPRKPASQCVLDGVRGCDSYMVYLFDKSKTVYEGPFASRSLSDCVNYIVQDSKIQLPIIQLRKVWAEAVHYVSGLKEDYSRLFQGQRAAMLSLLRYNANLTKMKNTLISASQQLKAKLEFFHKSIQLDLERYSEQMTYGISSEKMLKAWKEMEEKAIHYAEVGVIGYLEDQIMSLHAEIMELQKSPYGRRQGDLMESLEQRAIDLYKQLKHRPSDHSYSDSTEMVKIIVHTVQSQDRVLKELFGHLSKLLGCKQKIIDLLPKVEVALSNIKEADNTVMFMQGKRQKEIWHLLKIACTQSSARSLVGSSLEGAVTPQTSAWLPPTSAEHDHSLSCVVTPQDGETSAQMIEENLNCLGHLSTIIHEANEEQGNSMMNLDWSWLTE
The following applies: at 0.1 µM.

In test [7] the target is T2, Inhibitor of nuclear factor kappa-B kinase subunit alpha (Homo sapiens). The following applies: at 1 µM.
The target in test [8] is T3, Inhibitor of nuclear factor kappa-B kinase subunit beta (Homo sapiens) (UniProt O14920).
T3 sequence (whole entry): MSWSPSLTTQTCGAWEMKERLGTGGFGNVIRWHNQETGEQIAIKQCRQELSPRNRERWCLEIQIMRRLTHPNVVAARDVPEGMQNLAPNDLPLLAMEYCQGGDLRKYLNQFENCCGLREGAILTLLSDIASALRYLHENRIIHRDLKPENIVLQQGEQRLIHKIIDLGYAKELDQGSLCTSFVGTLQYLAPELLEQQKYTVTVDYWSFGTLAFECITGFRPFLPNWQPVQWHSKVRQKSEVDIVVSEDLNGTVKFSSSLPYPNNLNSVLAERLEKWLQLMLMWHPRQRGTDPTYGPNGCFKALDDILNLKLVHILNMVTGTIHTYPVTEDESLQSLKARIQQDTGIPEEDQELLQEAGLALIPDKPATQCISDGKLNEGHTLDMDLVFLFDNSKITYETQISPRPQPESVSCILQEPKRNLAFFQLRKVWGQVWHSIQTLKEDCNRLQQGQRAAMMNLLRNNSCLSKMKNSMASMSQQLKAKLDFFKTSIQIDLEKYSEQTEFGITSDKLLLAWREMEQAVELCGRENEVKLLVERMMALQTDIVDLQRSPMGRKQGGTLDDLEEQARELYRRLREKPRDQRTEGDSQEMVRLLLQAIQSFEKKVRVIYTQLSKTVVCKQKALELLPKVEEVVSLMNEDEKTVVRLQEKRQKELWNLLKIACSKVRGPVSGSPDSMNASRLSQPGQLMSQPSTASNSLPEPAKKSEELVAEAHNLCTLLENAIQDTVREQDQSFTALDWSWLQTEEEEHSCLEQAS
The settings on record: at 0.1 µM.

Test [9] deals with T3, Inhibitor of nuclear factor kappa-B kinase subunit beta (Homo sapiens). The settings on record: at 1 µM.
In test [10] the target is T4, Inhibitor of nuclear factor kappa-B kinase subunit epsilon (Homo sapiens) (UniProt Q14164).
T4 sequence (whole entry): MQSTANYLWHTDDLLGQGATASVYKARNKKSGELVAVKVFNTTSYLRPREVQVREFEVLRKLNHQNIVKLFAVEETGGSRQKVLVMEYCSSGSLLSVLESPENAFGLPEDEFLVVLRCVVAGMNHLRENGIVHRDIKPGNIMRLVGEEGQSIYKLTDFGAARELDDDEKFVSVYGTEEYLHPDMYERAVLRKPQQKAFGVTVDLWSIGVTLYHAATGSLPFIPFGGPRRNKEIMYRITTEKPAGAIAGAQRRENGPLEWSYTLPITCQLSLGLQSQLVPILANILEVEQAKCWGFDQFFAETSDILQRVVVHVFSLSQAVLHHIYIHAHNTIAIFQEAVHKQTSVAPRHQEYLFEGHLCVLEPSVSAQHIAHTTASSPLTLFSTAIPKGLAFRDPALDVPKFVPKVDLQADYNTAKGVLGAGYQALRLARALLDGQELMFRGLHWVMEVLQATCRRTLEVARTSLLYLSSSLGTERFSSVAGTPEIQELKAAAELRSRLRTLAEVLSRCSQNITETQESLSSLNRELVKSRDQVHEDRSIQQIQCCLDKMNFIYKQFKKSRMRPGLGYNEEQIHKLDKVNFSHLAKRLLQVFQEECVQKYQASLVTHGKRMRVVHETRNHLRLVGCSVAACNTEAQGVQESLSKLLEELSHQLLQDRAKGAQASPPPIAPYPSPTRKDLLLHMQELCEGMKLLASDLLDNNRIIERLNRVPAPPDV
The following applies: at 0.1 µM.

Test [11] addresses T4, Inhibitor of nuclear factor kappa-B kinase subunit epsilon (Homo sapiens). The following applies: at 1 µM.
Test [12] concerns the target T5, Serine/threonine-protein kinase Nek1 (Homo sapiens) (UniProt Q96PY6).
T5 sequence (whole entry): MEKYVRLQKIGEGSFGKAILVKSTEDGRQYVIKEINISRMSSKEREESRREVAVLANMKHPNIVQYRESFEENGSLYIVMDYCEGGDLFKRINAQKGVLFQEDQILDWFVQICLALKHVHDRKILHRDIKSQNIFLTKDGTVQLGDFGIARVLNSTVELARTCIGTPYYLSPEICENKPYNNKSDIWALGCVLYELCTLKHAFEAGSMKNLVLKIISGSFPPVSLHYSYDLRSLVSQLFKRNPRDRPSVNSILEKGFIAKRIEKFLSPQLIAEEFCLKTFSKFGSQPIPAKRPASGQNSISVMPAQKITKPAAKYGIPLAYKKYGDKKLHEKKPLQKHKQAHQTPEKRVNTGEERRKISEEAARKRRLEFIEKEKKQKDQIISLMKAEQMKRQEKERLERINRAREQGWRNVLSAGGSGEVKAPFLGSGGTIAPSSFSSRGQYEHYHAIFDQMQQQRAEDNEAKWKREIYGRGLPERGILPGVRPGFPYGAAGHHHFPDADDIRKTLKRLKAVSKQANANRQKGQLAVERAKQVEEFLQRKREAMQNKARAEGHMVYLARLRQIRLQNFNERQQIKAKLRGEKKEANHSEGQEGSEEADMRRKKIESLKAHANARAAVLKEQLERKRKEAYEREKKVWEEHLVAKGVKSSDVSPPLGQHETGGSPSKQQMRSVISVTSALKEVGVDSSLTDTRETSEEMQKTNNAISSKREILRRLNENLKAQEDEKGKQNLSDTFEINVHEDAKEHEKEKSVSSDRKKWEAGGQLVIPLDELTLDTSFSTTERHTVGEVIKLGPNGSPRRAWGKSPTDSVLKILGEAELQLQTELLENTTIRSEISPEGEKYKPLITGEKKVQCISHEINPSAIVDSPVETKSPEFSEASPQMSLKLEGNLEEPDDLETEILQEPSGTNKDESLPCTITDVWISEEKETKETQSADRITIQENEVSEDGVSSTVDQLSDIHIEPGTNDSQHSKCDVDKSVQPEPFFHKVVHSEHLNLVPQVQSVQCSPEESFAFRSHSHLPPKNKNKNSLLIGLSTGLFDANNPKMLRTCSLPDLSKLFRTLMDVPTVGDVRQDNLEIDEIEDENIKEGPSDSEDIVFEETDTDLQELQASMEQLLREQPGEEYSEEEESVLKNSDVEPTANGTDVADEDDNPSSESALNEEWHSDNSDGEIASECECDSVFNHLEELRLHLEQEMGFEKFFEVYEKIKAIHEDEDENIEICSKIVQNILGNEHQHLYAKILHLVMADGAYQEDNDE
The following applies: at 0.1 µM.

Test [13] has as its target T5, Serine/threonine-protein kinase Nek1 (Homo sapiens). The following applies: at 1 µM.
The target of test [14] is T6, Serine/threonine-protein kinase Nek2 (Homo sapiens) (UniProt P51955).
T6 sequence (whole entry): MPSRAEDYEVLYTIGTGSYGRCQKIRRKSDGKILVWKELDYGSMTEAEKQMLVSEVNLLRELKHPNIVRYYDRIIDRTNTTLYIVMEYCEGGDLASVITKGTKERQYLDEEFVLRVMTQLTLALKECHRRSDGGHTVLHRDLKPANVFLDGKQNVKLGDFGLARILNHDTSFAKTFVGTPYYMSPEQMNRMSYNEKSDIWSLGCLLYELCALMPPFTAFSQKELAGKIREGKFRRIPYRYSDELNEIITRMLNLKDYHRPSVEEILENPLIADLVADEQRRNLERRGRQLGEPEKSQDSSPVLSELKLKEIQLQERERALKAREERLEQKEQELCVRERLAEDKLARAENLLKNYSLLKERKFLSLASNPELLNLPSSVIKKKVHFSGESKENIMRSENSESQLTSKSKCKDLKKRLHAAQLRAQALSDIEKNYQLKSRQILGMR
The settings on record: at 0.1 µM.

Test [15] has as its target T6, Serine/threonine-protein kinase Nek2 (Homo sapiens). The following applies: at 1 µM.
For test [16], the target named is Serine/threonine-protein kinase Nek6 (Homo sapiens) (UniProt Q9HC98). The following applies: at 0.1 µM.
Chain of Serine/threonine-protein kinase Nek6 (Homo sapiens) (Q9HC98 whole entry): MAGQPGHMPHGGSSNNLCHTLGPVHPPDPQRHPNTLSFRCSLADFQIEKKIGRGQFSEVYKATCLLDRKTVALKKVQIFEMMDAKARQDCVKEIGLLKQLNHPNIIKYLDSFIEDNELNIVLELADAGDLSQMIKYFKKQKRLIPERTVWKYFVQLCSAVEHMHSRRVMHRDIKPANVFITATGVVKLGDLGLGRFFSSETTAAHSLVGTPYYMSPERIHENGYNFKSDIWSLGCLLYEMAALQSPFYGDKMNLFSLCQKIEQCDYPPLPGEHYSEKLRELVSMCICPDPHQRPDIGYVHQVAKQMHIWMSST
For test [17] the target is unchanged. The settings on record: at 1 µM.
For test [18], the target named is Serine/threonine-protein kinase Nek7 (Homo sapiens) (UniProt Q8TDX7). The settings on record: at 0.1 µM.
Chain of Serine/threonine-protein kinase Nek7 (Homo sapiens) (Q8TDX7 whole entry, looked up): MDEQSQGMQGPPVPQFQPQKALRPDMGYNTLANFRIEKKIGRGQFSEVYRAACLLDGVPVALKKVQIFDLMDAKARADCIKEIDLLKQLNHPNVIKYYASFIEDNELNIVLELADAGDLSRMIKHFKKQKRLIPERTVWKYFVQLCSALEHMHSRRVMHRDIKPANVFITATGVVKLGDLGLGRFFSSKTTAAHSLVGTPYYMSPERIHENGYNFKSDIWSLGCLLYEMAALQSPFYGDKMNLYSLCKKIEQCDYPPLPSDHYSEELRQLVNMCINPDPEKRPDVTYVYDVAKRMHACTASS
Test [19] has the same target. The settings on record: at 1 µM.
Test [20] addresses T7, Serine/threonine-protein kinase Nek9 (Homo sapiens) (UniProt Q8TD19).
T7 sequence (whole entry): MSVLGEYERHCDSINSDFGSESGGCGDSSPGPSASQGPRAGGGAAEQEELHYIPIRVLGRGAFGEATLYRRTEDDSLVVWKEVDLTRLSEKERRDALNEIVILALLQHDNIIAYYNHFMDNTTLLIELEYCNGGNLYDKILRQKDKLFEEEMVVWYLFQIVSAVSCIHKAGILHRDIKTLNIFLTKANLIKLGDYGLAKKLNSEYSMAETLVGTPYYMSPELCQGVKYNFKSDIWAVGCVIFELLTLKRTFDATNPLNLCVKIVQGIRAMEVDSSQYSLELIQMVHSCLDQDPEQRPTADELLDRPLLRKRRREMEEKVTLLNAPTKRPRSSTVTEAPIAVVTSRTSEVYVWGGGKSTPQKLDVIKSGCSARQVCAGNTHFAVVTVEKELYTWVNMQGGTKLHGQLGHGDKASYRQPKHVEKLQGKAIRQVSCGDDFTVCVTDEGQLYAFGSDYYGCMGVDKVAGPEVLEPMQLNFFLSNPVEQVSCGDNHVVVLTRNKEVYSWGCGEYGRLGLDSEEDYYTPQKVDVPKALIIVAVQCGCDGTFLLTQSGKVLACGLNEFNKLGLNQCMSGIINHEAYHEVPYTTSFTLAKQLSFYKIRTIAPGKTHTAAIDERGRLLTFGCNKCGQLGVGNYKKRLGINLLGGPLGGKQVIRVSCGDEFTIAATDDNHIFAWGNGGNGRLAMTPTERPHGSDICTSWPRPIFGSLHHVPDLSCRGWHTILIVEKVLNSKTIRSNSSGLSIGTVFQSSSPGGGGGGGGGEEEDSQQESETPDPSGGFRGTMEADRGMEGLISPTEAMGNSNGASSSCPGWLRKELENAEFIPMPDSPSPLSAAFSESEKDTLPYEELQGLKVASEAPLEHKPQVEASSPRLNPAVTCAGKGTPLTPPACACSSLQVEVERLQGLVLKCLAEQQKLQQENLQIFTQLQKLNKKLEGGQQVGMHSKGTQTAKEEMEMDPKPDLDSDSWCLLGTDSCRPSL
The settings on record: at 0.1 µM.

Chain of Casein kinase II subunit alpha (Homo sapiens) (P68400 whole entry, looked up): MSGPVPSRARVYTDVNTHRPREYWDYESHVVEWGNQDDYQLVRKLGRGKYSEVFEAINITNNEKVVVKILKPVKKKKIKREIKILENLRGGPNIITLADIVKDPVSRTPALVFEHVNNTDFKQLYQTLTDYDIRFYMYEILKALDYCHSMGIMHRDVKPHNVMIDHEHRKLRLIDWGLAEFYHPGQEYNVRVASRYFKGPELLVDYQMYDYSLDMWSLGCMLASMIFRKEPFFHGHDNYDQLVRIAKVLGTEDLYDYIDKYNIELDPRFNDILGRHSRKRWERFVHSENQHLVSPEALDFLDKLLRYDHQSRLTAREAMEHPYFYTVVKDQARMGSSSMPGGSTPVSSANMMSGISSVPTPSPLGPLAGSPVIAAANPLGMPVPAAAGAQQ
Chain of Sphingosine kinase 1 (Homo sapiens) (Q9NYA1 whole entry): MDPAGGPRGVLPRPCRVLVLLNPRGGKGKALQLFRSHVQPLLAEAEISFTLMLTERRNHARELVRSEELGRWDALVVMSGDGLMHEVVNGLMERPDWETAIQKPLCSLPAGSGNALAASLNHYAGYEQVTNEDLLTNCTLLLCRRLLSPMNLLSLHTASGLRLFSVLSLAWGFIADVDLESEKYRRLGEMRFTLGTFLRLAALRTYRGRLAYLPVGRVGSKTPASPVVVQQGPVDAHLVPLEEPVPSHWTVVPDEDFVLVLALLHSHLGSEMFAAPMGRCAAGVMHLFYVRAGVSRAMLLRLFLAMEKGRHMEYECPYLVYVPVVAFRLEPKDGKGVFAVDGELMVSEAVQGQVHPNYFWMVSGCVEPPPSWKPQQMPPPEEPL

As to `O=C(Nc1n[nH]c2nnc(-c3cccnc3)cc12)C1CC1`, the inhibition (as a rule, the relative decrease from the control value, in per cent) was -2.26% in test [1]; -0.36% in test [2]; -1.77% in test [3]; 3.14% in test [4]; 5.42% in test [5]; 0.84% in [6]. Further, the inhibition in test [7] was -0.73%; in test [8], 1.55%; in test [9] it was 1.04%; in [10], -2.46%; in test [11], 0.84%; in test [12] it was 0.17%. The inhibition was 1.72% in test [13]; 0.71% in [14]; -2.27% in test [15]; -0.09% in test [16]; -0.1% in [17]; 0.09% in test [18]. For the same compound, the inhibition worked out at 1.6% in test [19] and 7.25% in test [20].
